# From PMC4336329 (PLoS ONE, 2015)
# About 14,000 (4.5%) of roughly 310,000 compounds showed an effect of 50% or more. Effects have a minus sign here. The full list was thinned out, with strong results kept by preference.
# Target: human ether-à-go-go-related gene (hERG) potassium channel (human, UniProt Q12809)
# Experiment: primary screen, population patch clamp on CHO cells stably expressing hERG; higher = less effect of the substance
# Experimental: Briefly, Chinese hamster ovary (CHO) cells stably expressing the hERG channel were dislodged from tissue culture flasks and dispensed into PPC plates. […] During the recording, background leak currents were estimated by a 100 ms step to -80 mV from an initial holding potential of -70 mV and subtracted from the subsequent current measurement. The campaign was conducted in two phases using slight differences in recording protocol. In the first phase, the initial voltage pulse used a 100 ms step to -30 mV from a holding potential of -70 mV, a 2 s conditioning step to +25 mV, and a 2 s test step to -30 mV. During the second phase of the screen, the potential during the conditioning step was raised to +45 mV. In both phases of the campaign, a secondary voltage pulse was applied using the same parameters as the second phase initial pulse. The initial and secondary pulses were applied in the absence of compound, and upon application of 1 μM and 10 μM test concentrations. […]
# 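Note: peak tail current of the secondary pulse compared with the same well before compound.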
# Chain of human ether-à-go-go-related gene (hERG) potassium channel (Q12809 whole entry, looked up): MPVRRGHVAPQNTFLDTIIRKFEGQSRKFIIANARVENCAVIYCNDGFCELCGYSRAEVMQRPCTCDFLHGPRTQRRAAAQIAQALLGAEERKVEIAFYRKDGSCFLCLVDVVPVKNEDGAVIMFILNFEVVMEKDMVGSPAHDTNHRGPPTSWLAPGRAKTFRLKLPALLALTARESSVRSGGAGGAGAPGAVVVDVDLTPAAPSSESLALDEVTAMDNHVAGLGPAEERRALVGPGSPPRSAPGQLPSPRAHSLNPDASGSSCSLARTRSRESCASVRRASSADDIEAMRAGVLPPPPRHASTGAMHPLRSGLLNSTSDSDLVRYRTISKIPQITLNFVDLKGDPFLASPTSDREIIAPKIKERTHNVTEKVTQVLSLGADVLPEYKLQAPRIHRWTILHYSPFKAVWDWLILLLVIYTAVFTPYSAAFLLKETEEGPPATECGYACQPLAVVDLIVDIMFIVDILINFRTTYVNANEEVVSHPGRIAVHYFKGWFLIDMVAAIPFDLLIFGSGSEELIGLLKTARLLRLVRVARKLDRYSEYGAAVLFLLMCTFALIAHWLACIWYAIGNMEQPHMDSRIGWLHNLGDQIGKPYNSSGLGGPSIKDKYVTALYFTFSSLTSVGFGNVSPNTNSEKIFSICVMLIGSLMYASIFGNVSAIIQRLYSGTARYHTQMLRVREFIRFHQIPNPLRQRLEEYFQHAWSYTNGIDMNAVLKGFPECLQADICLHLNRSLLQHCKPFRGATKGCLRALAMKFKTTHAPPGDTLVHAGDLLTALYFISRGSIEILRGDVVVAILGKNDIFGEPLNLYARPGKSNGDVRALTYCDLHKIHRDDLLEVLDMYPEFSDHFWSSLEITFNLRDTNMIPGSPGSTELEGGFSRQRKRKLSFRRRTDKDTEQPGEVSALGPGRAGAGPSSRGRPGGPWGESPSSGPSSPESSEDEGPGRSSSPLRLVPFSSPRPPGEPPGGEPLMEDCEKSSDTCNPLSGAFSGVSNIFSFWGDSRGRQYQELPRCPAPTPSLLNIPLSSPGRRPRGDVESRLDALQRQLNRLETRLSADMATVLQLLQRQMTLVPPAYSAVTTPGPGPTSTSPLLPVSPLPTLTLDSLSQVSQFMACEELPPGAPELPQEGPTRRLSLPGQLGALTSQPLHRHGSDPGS
row,SMILES,"hERG current change (%, negative = inhibition) at 10uM"
1,COc1ccccc1CC(=O)N1CCN(c2ccc(F)cc2)CC1,-11.1%
2,O=C(c1cc([N+](=O)[O-])cc([N+](=O)[O-])c1)N(Cc1nnc(-c2ccccc2Cl)o1)C1CC1,-36.8%
3,Cc1ccc(S(=O)(=O)N(CCC(=O)O)c2ccccc2)cc1,-10.5%
4,CC(=O)Nc1ccc(S(=O)(=O)N2CCN(C(=O)Cc3ccccc3)CC2)cc1,-1.44%
5,COc1ccc2nc(C)cc(Nc3ccc(C(=O)O)cc3)c2c1,39.5%
6,COc1ccc(C(=O)N2CCCN(C)CC2)c(OC)c1,-5.24%
7,CCCCc1nnc(SCC(=O)Nc2nccs2)n1CC,4.93%
8,Cn1c(=O)n(C)c2cc([N+](=O)[O-])c(N3CCN(C(=O)c4ccc(F)cc4)CC3)cc21,-44%
9,Cc1ccc(Cl)cc1NC(=O)CC1NC2CCCCC2NC1=O (stereo not shown),17.6%
10,CCN(Cc1ccccc1)C(=O)COc1ccccc1,9.21%
11,Cn1c(CCN2CCCCC2)nc2cc(NC(=O)C3CCCCC3)ccc21,-60.2%
12,O=C(C[n+]1cccc2ccccc21)c1ccccc1.[Br-],-1.84%
13,CCc1ccc(Nc2n[n+](-c3ccccc3)c(-c3cc(OC)c(OC)cc3Br)s2)cc1.[Cl-],-55%
14,CCCCOc1ccc(C(=O)N/C(=C/C=C/c2ccccc2)C(=O)NC)cc1,-75.2%
15,CCOc1ccc(NC(=O)C2CCCN(c3nn4c(=O)cc(C)nc4s3)C2)cc1 (stereo not shown),-7.14%
16,CCCNc1c(NS(=O)(=O)c2ccc(C3CCCCC3)cc2)c(=O)oc2ccccc12,21.9%
17,COc1ccccc1OCC(O)Cn1c(=N)n(Cc2ccccc2)c2ccccc21.Cl (stereo not shown),-71%
18,CN(Cc1ccccc1)C(=O)COC(=O)C1CCN(S(=O)(=O)c2cccs2)CC1,-53.4%
19,COc1ccc(CCNC(=O)C2CC3Cn4c(nc5cc6ccccc6cc54)C3N2C)cc1 (stereo not shown),-43.7%
20,Cc1cc(C(=O)NC(C)CCc2ccccc2)ccc1[N+](=O)[O-] (stereo not shown),-29.5%
21,COC(=O)C(NC(C)=O)(Nc1nc2c(s1)CCCC2)C(F)(F)F (stereo not shown),-4.29%
22,O=[N+]([O-])c1ccccc1/C=C/C=N/Nc1ccc(S(=O)(=O)Nc2ccc(Cl)cc2)cc1[N+](=O)[O-],20.8%

row,SMILES,"hERG current change (%, negative = inhibition) at 10uM"
1,CNCCc1ccc(OC)c(OC)c1,19.4%
2,CN(CC1CCCN(CCc2cccc(C(F)(F)F)c2)C1)C(=O)c1ccco1 (stereo not shown),-69.2%
3,COc1ccc(CC(C)CC(=O)NCCc2ccc(OC)c(OC)c2)cc1 (stereo not shown),18.9%
4,CN(C)CCNS(=O)(=O)c1ccc(N2CCN(c3ccc(F)cc3)CC2)c([N+](=O)[O-])c1,-62.4%
5,O=C(NCc1ccc(OC(F)(F)F)cc1)C1CC2Cn3c(nc4ccccc43)C2N1c1ccccc1 (stereo not shown),-61.3%
6,COCCC(=O)N1CCC(C(=O)Nc2ccc(Oc3ccccc3)nc2)CC1,17.6%
7,COC(=O)Nc1ccc(OC)c(OC)c1,4.01%
8,Cc1ccc(NC(=O)[C@H](C)NC(=O)C2CCN(C(=O)[C@@H](N)CC(C)C)CC2)cc1.Cl,7.29%
9,O=C(OCc1ccccc1)C1=NNC2C(=O)N(Cc3ccccc3)C(=O)C12 (stereo not shown),16.2%
10,Cc1cc(C)cc(OCC(=O)NC(C)c2ccccc2)c1 (stereo not shown),15.2%
11,O=S(=O)(c1ccc(Cl)cc1)c1nc(-c2ccccc2F)oc1NCCN1CCOCC1,-67%
12,CC(C)C(c1nnnn1Cc1ccc(F)cc1)N1CCN(Cc2ccc3c(c2)OCO3)CC1 (stereo not shown),-43.3%
13,Cc1ccc2c(CN3CCN(S(=O)(=O)c4ccccc4C(F)(F)F)CC3)cc(=O)oc2c1C,-5.49%
14,COc1ccc(C(CNC(=O)COc2ccc(F)cc2Br)N2CCCC2)cc1 (stereo not shown),-64.5%
15,CN(C)CC#CCC(O)(c1ccccc1)c1ccccc1,-2.15%
16,Cl.O=[N+]([O-])c1cc(CN(CCO)CCO)ccc1O,-2.79%
17,COc1cc(OC)cc(C(=O)NNC(=S)Nc2ccccc2OC)c1,10.8%
18,CCN(CC)CCN(C(=O)c1ccc(Br)s1)c1nc2cc3c(cc2s1)OCO3.Cl,-12%
19,NS(=O)(=O)c1c(Sc2ccccc2C(=O)O)ccc2ccccc12,28.4%
20,N#Cc1ccc(CSc2nnc(-c3ccccn3)n2-c2ccc(Cl)cc2)cc1,-51.8%
21,COC(=O)CCCC1=CC2=CC(=O)C(C)(OC(=O)c3cccs3)C(=O)C2=CN1Cc1ccc2c(c1)OCO2 (stereo not shown),-7.74%
22,O=C1CN(CC(=O)Nc2ccc(SC(F)F)cc2)CCN1,-32.6%

row,SMILES,"hERG current change (%, negative = inhibition) at 10uM"
1,COc1ccc(Nc2nc(N)nc(CN(C)C3CCCCC3)n2)cc1,-57.5%
2,O=C(NN1C(=O)c2ccccc2NC1c1ccoc1)c1ccc([N+](=O)[O-])cc1 (stereo not shown),-41.8%
3,O=C(c1ccc(CS(=O)Cc2ccc(Cl)cc2)o1)N1CCN(c2ccccc2)CC1 (stereo not shown),-51.8%
4,c1ccc(CSc2nnc(-c3ccccn3)n2-c2ccccc2)cc1,-10.6%
5,CCNC(=O)c1cc2c(=O)n3cccc(C)c3nc2n(Cc2ccc(C)cc2)c1=N,-88%
6,O=[N+]([O-])c1ccccc1S(=O)(=O)Oc1ccc(/C=N/n2cnnc2)cc1,-40.6%
7,Cc1ccc(C(=O)N/C(=C\C=C\c2ccccc2)C(=O)NCc2ccco2)cc1,-50.3%
8,CC(C)/C=N\NC(=O)CCCCC(=O)N/N=C/C(C)C,6.11%
9,Clc1ccccc1-c1nnc2sc(-c3cccs3)nn12,-4.57%
10,Cc1c(C(=O)N2CCCCC2)c(S(=O)(=O)N2CCC(C)CC2)c(C)n1C,3.48%
11,O=C(NCCN1CCOCC1)c1ccc2c(c1)N(Cc1ccc(F)cc1)C(=O)c1ccccc1S2(=O)=O,0.647%
12,Cn1c(CNC(=O)c2ccco2)nnc1SCC(=O)Nc1ccc(Br)cc1F,-43.4%
13,CCc1ccc(-c2nc(CS(=O)CC(=O)NCc3ccco3)c(C)o2)cc1 (stereo not shown),1.94%
14,CN(C)/C=C(\C#N)S(=O)(=O)c1ccccc1,9.4%
15,CCCN(Cc1nnc(-c2ccccc2Cl)o1)C(=O)c1ccc(C)c(S(=O)(=O)N2CCOCC2)c1,-55.8%
16,COCCCN=Cc1c(C)[nH]n(-c2ccc(Br)c(C)c2)c1=O,-9.32%
17,C[C@H](NC(=O)C1CCN(S(=O)(=O)c2ccccc2)CC1)C(=O)NCc1cccc(C(F)(F)F)c1,-2.33%
18,O=C(CN1C(=O)NC2(CCCCCC2)C1=O)N1CCC(Cc2ccccc2)CC1,-24.4%
19,CCOC(=O)N1CCN(c2c(N3CCN(C(=O)OCC)CC3)c(=O)c2=O)CC1,-29.1%
20,CC(C)NC(=O)CCCc1cn(C)c2ccccc12,18.1%
21,COC(=O)Cc1c[nH]c2cccc(OCC(O)CN(Cc3ccc([N+](=O)[O-])cc3)C(C)(C)C)c12.Cl (stereo not shown),-4.66%
22,CCN(C(=O)c1ccco1)c1nc(-c2ccc(OC)cc2)cs1,8.13%

row,SMILES,"hERG current change (%, negative = inhibition) at 10uM"
1,Cc1ccc(C)c2[nH]c(=O)c(CN(CC3CCCO3)C(=O)NC3CCCCC3)cc12 (stereo not shown),-2.81%
2,CC(=O)Nc1ccc(C(=O)N/C(=C/c2ccccc2)C(=O)N2CCCCC2)cc1,4.57%
3,Cc1ccccc1N1CCN(C2CCCN(C(=O)c3noc4c3CCCC4)C2)CC1 (stereo not shown),-63.5%
4,COC(=O)c1cc(C(=O)c2cccc(Cl)c2Cl)cn1C,-43.4%
5,O=C(CC(C(=O)N1CCc2ccccc21)n1ccnc1)NCc1ccccc1 (stereo not shown),-26.5%
6,CC(C)c1ccc(-c2c(C#N)c(N)nc(SCC(=O)N3CCCCCC3)c2C#N)cc1,8.56%
7,O=C(/C=C/c1ccc(F)cc1)NCCNC(=O)/C=C/c1ccc(F)cc1,35.7%
8,Cn1c(=O)c2c(ncn2CC(=O)Nc2ccc3c(c2)OCO3)n(C)c1=O,3.43%
9,Cc1ccc(C(=O)C(OC(=O)CNC(=O)c2ccc(Cl)cc2)c2ccccc2)cc1 (stereo not shown),2.15%
10,CCn1c(SCC(N)=O)nnc1-c1ccc2c(c1)OCO2,-0.333%
11,O=C(Nc1ccccc1)c1cc(-n2cnnc2)ccc1Cl,9.46%
12,CCOc1cccc2sc(N(CCN(C)C)C(=O)c3ccc4c(c3)OCCO4)nc12.Cl,-53.5%
13,O=C(CSc1nnc2scc(-c3ccccc3)n12)NCc1ccc2c(c1)OCO2,-21.1%
14,CC(=O)Oc1ccc(/C=C2/SC(=S)N(Cc3ccccc3)C2=O)cc1,10.2%
15,O=C(COc1c(Br)cc(Br)cc1Br)N/N=C/c1ccco1,14.2%
16,CC1(C)Oc2ccc3ccc(=O)oc3c2[C@@H](O)[C@H]1O,15.5%
17,Cn1c(=O)n(C)c2cc([N+](=O)[O-])c(N3CCN(CCO)CC3)cc21,24.9%
18,COc1ccc(NC(=O)CN(C)C(=O)c2cccc(S(=O)(=O)N3CCN(c4ccccc4)CC3)c2)cc1,-3.62%
19,O=C(Nc1ccc(CN2CCOCC2)cc1)c1ccc(-c2ccc(Cl)cc2Cl)o1,-7.54%
